Screening results from PubChem.
RAM network inh – inhibitors of the yeast RAM network, primary screen, dse1pr::URA3 reporter, 5-FOA selection; S. cerevisiae dse1pr::URA3 reporter, 5-FOA growth OD615, 2 d; analog-sensitive cbk1-as2 kinase mutant strain; inhibition, % at 50 µM; 190,000 tested, 1.8% active;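 active means inhibition above a set limit, 3 SD over mean compound inhibition, cut at about 8.4% in these data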;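 further: 0% = DMSO-only wells with no growth and 100% = 10 µM 1-NA-PP1 full growth; inhibition rescues growth on 5-FOA so higher OD means more RAM inhibition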
Lmaj promast – Leishmania major promastigote growth inhibition, primary screen; inhibition, % at 10 µM; 200,000 tested, 9% active; AID 1063, 2008; Leishmania major promastigotes, resazurin fluorescence viability; in the data active means inhibition above about 50%;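 further: promastigotes grown with compound for 44 hours at 28 °C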
WT yeast gro inh – growth inhibition of WT strain, primary screen, mitochondrial fusion inhibitor project, WT and mutant strains, chemical genetic | mitochondrial fusion phenotypic screen | AID 1362, 2008 | 190,000 tested, 2.1% active | inhibition, % at 10 µM; in the data active means inhibition above about 58%; tested in S. cerevisiae
CHOP inhibitor – inhibitors of CHOP promoter induction, primary screen, cell-based, unfolded protein response, luciferase reporter | AID 2732, 2010 | 220,000 tested, 3.8% active | inhibition, % at 10 µM | CHO-K1 CHOP-promoter luciferase, tunicamycin-induced, 15-18 h;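 active means compounds that reduced the stress-induced luciferase reporter signal by more than about 70% of percent inhibition, limit read from the data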;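 further: 0% = tunicamycin plus vehicle and 100% = wells without tunicamycin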
CHOP confirm – retest of CHOP induction inhibitors, confirmation, cell-based; shares compounds with CHOP inhibitor; CHO-CHOP promoter luciferase reporter, tunicamycin-induced, luminescence; inhibition, % at 10 µM; 2,100 tested, 45% active;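 active means mean of three repeat readings of reporter signal inhibition above a set limit, cut at about 70% in these data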;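 further: 0% = tunicamycin plus vehicle and 100% = wells lacking tunicamycin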
* marks the source's active call; other numbers are inactive results. In the library only some 13% were active in any assay of this set; here they are far more common.

What do the screens show for `Cc1cccc(N2CCN(C(=O)c3ccoc3C)CC2)c1C`?
RAM network inh: 1; Lmaj promast: 41; WT yeast gro inh: 2; CHOP inhibitor: 57

Results for O=C(Nc1ccc(S(=O)(=O)N2CCOCC2)cc1)c1ccc(CN2CCc3ccccc3C2)cc1 ?
RAM network inh: 0; Lmaj promast: 91*; WT yeast gro inh: -16; CHOP inhibitor: 101*; CHOP confirm: 89*

What do the screens show for `O=C(CSc1nc2ccc(Cl)cc2[nH]1)c1c[nH]c2ccccc12`?
RAM network inh: 6; Lmaj promast: 28; WT yeast gro inh: -1; CHOP inhibitor: 101*; CHOP confirm: 26

What do the screens show for `COc1nnc(-c2ccc(N3CCOCC3)c(NC(C)=O)c2)c2ccccc12`?
RAM network inh: -1; Lmaj promast: -1; WT yeast gro inh: 2; CHOP inhibitor: -16

What do the screens show for `Clc1ccc2[nH]c(-c3ccccc3)cc2c1`?
RAM network inh: 3; Lmaj promast: 0; WT yeast gro inh: 44; CHOP inhibitor: 104*; CHOP confirm: 70*

Results for Cc1ccc(S(=O)(=O)N(C)C)cc1NC(=O)C(C)Sc1ccccc1 (stereo unspecified) ?
RAM network inh: 0; Lmaj promast: -8; WT yeast gro inh: 7; CHOP inhibitor: 3

What do the screens show for `Cc1ccc(Cn2c(SCC(=O)Nc3cc(C)on3)nc3ccccc3c2=O)cc1`?
RAM network inh: 2; Lmaj promast: 8; WT yeast gro inh: 14; CHOP inhibitor: 104*; CHOP confirm: 124*

Results for O=C(O)c1ccc(Nc2ncc([N+](=O)[O-])cc2[N+](=O)[O-])cc1 ?
RAM network inh: 3; Lmaj promast: 18; WT yeast gro inh: -10; CHOP inhibitor: 5

Results for NC(=S)NC(=O)/C=C/c1ccccc1 ?
RAM network inh: 0; Lmaj promast: 15; WT yeast gro inh: 6; CHOP inhibitor: 4

Results for C=CCn1c(=N)n(CC(=O)OC)c2ccccc21 ?
RAM network inh: 0; Lmaj promast: -3; WT yeast gro inh: -6; CHOP inhibitor: -24

What do the screens show for `COc1ccc(/C=N/NC(=O)c2nn(-c3ccc(C)c(C)c3)c(=O)c3ccccc23)cc1`?
RAM network inh: 2; Lmaj promast: 28; WT yeast gro inh: 27; CHOP inhibitor: 22

How did C/C(=N/N1CCN(c2ccccn2)CC1)c1cccc([N+](=O)[O-])c1 do in these assays?
RAM network inh: 2; Lmaj promast: 30; WT yeast gro inh: 12; CHOP inhibitor: 11

How did Cn1nnnc1SCC(=O)N1CCN(S(=O)(=O)c2ccc(Cl)cc2)CC1 do in these assays?
RAM network inh: 3; Lmaj promast: -9; WT yeast gro inh: 2; CHOP inhibitor: 1

Results for CS(=O)(=O)c1nc(-c2ccc(F)cc2)cc(C(F)(F)F)n1 ?
RAM network inh: 0; Lmaj promast: 5; WT yeast gro inh: 34; CHOP inhibitor: 106*; CHOP confirm: 110*

What do the screens show for `Cc1cccc(C(=O)NC(=S)NNC(=O)c2ccc(Cl)cc2)c1`?
RAM network inh: 6; Lmaj promast: 0; WT yeast gro inh: 51; CHOP inhibitor: 107*; CHOP confirm: 53

Results for O=C(CSCc1ccccc1)Nc1ccccc1C(=O)Nc1ccc(C(=O)O)cc1 ?
CHOP inhibitor: -20

Results for Cc1ccc(CNC(=O)C2CCC(CNc3nc(=S)[nH]c4ccccc34)CC2)cc1 (stereo unspecified) ?
RAM network inh: 0; Lmaj promast: -4; WT yeast gro inh: -12; CHOP inhibitor: 98*; CHOP confirm: 40

How did O=C(CSc1nccc(=O)[nH]1)NCc1ccc(Cl)cc1 do in these assays?
RAM network inh: 0; Lmaj promast: -3; WT yeast gro inh: -7; CHOP inhibitor: 21

Results for Cc1cc(C)c(C)c(S(=O)(=O)N2CCCCC2C(=O)O)c1C (stereo unspecified) ?
RAM network inh: 1; Lmaj promast: 2; WT yeast gro inh: -2; CHOP inhibitor: -7

How did O=C(Nc1ccc(F)c(Cl)c1)Nc1csc2ccccc12 do in these assays?
CHOP inhibitor: 99*; CHOP confirm: 26

Results for Cc1cc(C)n(CC(O)COc2c(C)cccc2C)n1 (stereo unspecified) ?
RAM network inh: 2; Lmaj promast: -2; WT yeast gro inh: -2; CHOP inhibitor: -3

What do the screens show for `CC(C)(C)c1cc(-c2csc(Nc3ccccc3)[n+]2Cc2ccc(C(=O)O)cc2)cc(C(C)(C)C)c1O`?
CHOP inhibitor: 106*; CHOP confirm: 121*

How did CN=C(Nc1cc(Cl)ccc1Cl)SC1CC(=O)N(c2ccc(C(=O)OC)cc2)C1=O (stereo unspecified) do in these assays?
RAM network inh: 4; Lmaj promast: 34; WT yeast gro inh: 69*; CHOP inhibitor: 105*; CHOP confirm: 5

What do the screens show for `CSc1nsc(/C=C/Nc2ccc(O)cc2C)c1C#N`?
RAM network inh: 2; Lmaj promast: -4; WT yeast gro inh: 12; CHOP inhibitor: 7

Results for O/N=C(\c1ccc(Cl)cc1Cl)c1ncc(C(F)(F)F)cc1Cl ?
RAM network inh: -1; Lmaj promast: 2; WT yeast gro inh: 85*; CHOP inhibitor: 107*; CHOP confirm: 111*

Results for Oc1ccc(C2=NNC(=NCc3ccc4c(c3)OCO4)SC2)c(O)c1 ?
RAM network inh: 0; Lmaj promast: -5; WT yeast gro inh: -1; CHOP inhibitor: 19

How did Cc1cccc(Cn2c(=O)n(Cc3ccco3)c(=O)c3ccccc32)c1 do in these assays?
RAM network inh: 2; Lmaj promast: 21; WT yeast gro inh: 17; CHOP inhibitor: 52

How did Brc1ccc(C2=CC(c3ccco3)n3nnnc3N2)cc1 (stereo unspecified) do in these assays?
CHOP inhibitor: -1

What do the screens show for `COc1cc(CN2CCCC(C(=O)c3ccccc3SC)C2)cc(OC)c1` (stereo unspecified)?
RAM network inh: 0; Lmaj promast: 6; WT yeast gro inh: -5; CHOP inhibitor: 50

How did CCOC(=O)c1cc([N+](=O)[O-])c([N+](=O)[O-])cc1NC(C)=O do in these assays?
RAM network inh: 0; Lmaj promast: 71*; WT yeast gro inh: 76*; CHOP inhibitor: 107*; CHOP confirm: 91*

Results for COC(=O)c1ccc2c(c1)N(Cc1cc(C)ccc1C)C(=O)c1ccccc1S2=O (stereo unspecified) ?
RAM network inh: 1; Lmaj promast: -4; WT yeast gro inh: 5; CHOP inhibitor: 1

Results for CCCCn1c(NS(=O)(=O)c2ccccc2)c(S(=O)(=O)c2ccc(C)cc2)c2nc3ccccc3nc21 ?
RAM network inh: 3; Lmaj promast: 51*; WT yeast gro inh: 12; CHOP inhibitor: 99*; CHOP confirm: 76*

What do the screens show for `O=C(N=c1ccn(-c2nc3ccccc3nc2NS(=O)(=O)c2ccc(Cl)cc2)cc1)c1cccs1`?
CHOP inhibitor: 98*; CHOP confirm: -7

How did COc1cc(/C=N/N(C)c2ccccc2)cc(Cl)c1O do in these assays?
RAM network inh: -2; Lmaj promast: -1; WT yeast gro inh: 59*; CHOP inhibitor: 97*; CHOP confirm: 38

How did COCCN1CCn2c(nc3cc(NC(=O)c4cccs4)ccc32)C1 do in these assays?
RAM network inh: 1; Lmaj promast: 2; WT yeast gro inh: 13; CHOP inhibitor: -11
